This is an account of results in PubChem BioAssay AID602156 (GNF / Scripps Winzeler lab, 2011).

Among all 5,700 compounds or so, about 280 (4.9%) were called active. No rule for the calls is given here. Only a sample is shown.

The nature of the assay: Plasmodium liver-stage growth inhibition, dose response, imaging, Malaria Box, P. yoelii, HepG2-A16-CD81EGFP (AID 602156). The conditions noted are these: P. yoelii liver stage in HepG2-A16-CD81EGFP.
For the compound `CC(C)=CCCC(C)=CCCC(C)NCCN1CCNCC1` (stereo not given), the call was inactive.

With `C=CCNC(=O)c1ccc2c(c1)N=CN(CCOc1ccccc1)C2`, the compound was called inactive.

In the case of `Cn1c(SCC2CCCO2)nnc1C1CCN(C/C=C/c2ccccc2)CC1` (stereo not given), the compound was called inactive.

For `Cc1cc(S(=O)(=O)N2CCN(Cc3ccccc3)CC2)ccc1-n1cnnn1`, the result was inactive.

On to `COc1ccc(S(=O)(=O)ON=C2C=C(C(C)C)C(=O)C=C2C)cc1`, for which the call was inactive.

Take `COc1ccc(NC(=O)C2c3ccccc3C(=O)N(CC(C)C)C2c2cccs2)cc1OC` (stereo not given): the call was inactive.

With `COc1ccc(NC(=O)/C=C/c2ccccc2Cl)cc1`, the outcome was inactive.

As for `O=C1CC(c2ccccc2)CC2=C1C(c1cc(F)ccc1F)Nc1ccccc1N2` (stereo not given), the compound was called inactive.

Consider `CCCCCCCCC(=O)N1CCN(C(CC)c2nc3ccccc3c(=O)n2C)CC1` (stereo not given), for which the call was inactive.

As to `CC(c1nc2ccc(Cl)cc2c(=O)n1C)N1CCN(C(=O)C(C)(C)C)CC1` (stereo not given), the compound was classed as inactive.

Take `CCCCCCCCCC(=O)N1CCN(C(CC)c2nc3ccccc3c(=O)n2C)CC1` (stereo not given): the call was inactive.

As to `CC(c1nc2ccccc2c(=O)n1-c1ccc(Br)cc1)N1CCN(S(=O)(=O)c2ccc3ccccc3c2)C(C)C1` (stereo not given), the result was inactive.

On to `CCCCC(CC)C(=O)N1CCN(C(C)c2nc3ccc(Cl)cc3c(=O)n2C)CC1` (stereo not given), for which the result was inactive.

`CCC(NC1CCCCC1)c1nc2ccccc2c(=O)n1C` (stereo not given): the compound was called inactive.

Consider `COc1ccc(/C=C2\N=C(c3ccc(Cl)cc3)N(c3ccccc3)C2=O)cc1OC`, for which the compound was called inactive.

Consider `O=C(NCCCNC(=O)Nc1cccc(C2=NCCN2)c1)Nc1cccc(C2=NCCN2)c1`, for which the result was inactive.

As for `CC(C)c1ccc(NC(=O)C=Cc2ccccc2Cl)cc1`, the outcome was inactive.

With `COC(=O)c1sccc1S(=O)(=O)N1CCCC(c2[nH]ncc2-c2ccccc2)C1` (stereo not given), the compound was classed as inactive.

Regarding `Cc1cccc(Nc2nc3nonc3nc2NN=Cc2cccs2)c1C`, the result was inactive.

Turning to `O=C(NCCC(c1ccccc1)c1ccccc1)c1cccc([N+](=O)[O-])c1`, the compound was called inactive.

In the case of `COC(=O)c1ccc(C=NNc2cc(C)nc3ccc(OC)cc23)cc1`, the compound was classed as inactive.

As for `O=S(=O)(/C=C/c1ccccc1)NCCCCNc1ccnc2cc(Cl)ccc12`, the compound was classed as inactive.

As for `CCN(CC)Cc1cc(Nc2nc3ccccc3[nH]2)cc(CN(CC)CC)c1O`, the compound was called inactive.

`CC[n+]1c(C=C2Sc3ccccc3N2C)ccc2ccc(C)cc21`: the compound was classed as inactive.

Turning to `O=C(CNCCc1ccccc1)NC(c1ccccc1)c1ccccc1`, the outcome was inactive.

Turning to `O=C(c1c2c(nc3ccccc13)CCC2)N1CCc2ccccc21`, the compound was classed as inactive.

As to `O=C(O)c1cc([N+](=O)[O-])ccc1Oc1cncc(Cl)c1`, the outcome was inactive.

Consider `CCCN(CCC)CC(O)COc1ccccc1C(=O)Nc1ccccc1` (stereo not given), for which the outcome was inactive.

On to `CCn1c(SCC(=O)N(c2ccccc2)c2ccccc2)nc2sc3c(c2c1=O)CCN(C)C3`, for which the compound was classed as inactive.

Consider `Cc1cccc(CCNc2cc(C)nc3ncnn23)c1`, for which the call was inactive.

Turning to `COc1ccccc1N1CCN(C(=O)Nc2ccc3ccccc3c2)CC1`, the outcome was inactive.

Take `Oc1ccc(-c2cnccn2)cc1CNC1CCN(Cc2ccccc2)CC1`: the compound was classed as inactive.

For `CC1(C)C2CCC1(C)C(NCc1ccccc1O)C2` (stereo not given), the compound was called inactive.

As for `COc1ccc(OC)c(-c2ccc(O)c(CNCc3ccccc3OC)c2)c1`, the compound was called inactive.

With `COc1cccc(CNC(=O)[C@@H]2CNC[C@H]2c2ccc(C(F)(F)F)cc2)c1`, the call was inactive.

For `COc1ccc(CNC(=O)C2CNCC2c2ccc(C(F)(F)F)cc2)cc1` (stereo not given), the outcome was inactive.

Regarding `CCCCCN1/C(=C\C=C\c2n(CC)c3cc(Cl)c(Cl)cc3[n+]2CCCCC)N(CC)c2cc(Cl)c(Cl)cc21`, the compound was called inactive.

Turning to `COc1ccc(-c2cc(C(=O)NCc3cccnc3)no2)cc1OC`, the compound was classed as inactive.

On to `CC(C)CC(NC(=O)C(=Cc1ccco1)NC(=O)c1ccccc1)C(=O)OCc1ccccc1` (stereo not given), for which the compound was called inactive.

`c1ccc2c(NC3CCCC3)nc(Nc3ccc4c(c3)OCO4)nc2c1`: the compound was called inactive.

On to `O=C(Nc1ccc2c(c1)OCO2)c1cc2cc(C3(O)CCN(CCCc4ccccc4)CC3)ccc2o1`, for which the result was inactive.

In the case of `CC(C)CN1CCC(O)(c2ccc3oc(C(=O)Nc4ccc5c(c4)OCO5)cc3c2)CC1`, the compound was classed as inactive.

As for `O=C(CSc1nc2ccccc2[nH]1)Nc1ccc2c(c1)OCO2`, the outcome was inactive.

For the compound `CC(C)(C)C1=NN(CC(=O)Nc2ccc3c(c2)OCO3)C(=O)c2cc3ccccc3n2C1`, the call was inactive.

Consider `Clc1cccc(CSc2nc(Nc3ccc4c(c3)OCO4)c3ccccc3n2)c1`, for which the call was inactive.

On to `CCCc1ccc(OCCNC(=O)CCNC(=O)Nc2cccc(Cl)c2)cc1`, for which the compound was called inactive.

`CC(C)CNC(=O)c1ccc(OC2CCN(CC3CCCCC3)CC2)c(Cl)c1`: the compound was called inactive.

With `CC(C)CN(CC(=O)Nc1cc(C(C)(C)C)nn1-c1ccccc1)C(=O)c1cc(Cl)cc(Cl)c1`, the call was inactive.

For the compound `O=C(Nc1ccc(-n2cnnn2)cc1)C1CCN(Cc2ccc(OC(F)F)cc2)CC1`, the compound was called inactive.

On to `CCC(C)OC(=O)C1=C(C)NC2=C(C(=O)CC(c3ccc(Cl)cc3)C2)C1c1ccccc1F` (stereo not given), for which the call was inactive.

Regarding `N#Cc1cc(Oc2ccc(-c3cnc4ccccc4n3)cc2)nc2ccccc12`, the compound was called inactive.

With `COc1ccc(C2C(C(=O)Nc3cccc(OC)c3)c3ccccc3C(=O)N2C2CCCCC2)cc1` (stereo not given), the compound was called inactive.

`CC[n+]1c(C=CC=C2N(C)c3ccccc3C2(C)C)n(-c2ccccc2)c2ccccc21`: the compound was called inactive.

Take `COc1ccc(NC(=O)NCc2cccn2Cc2ccc(F)cc2)cc1OC`: the compound was called inactive.

Consider `Cn1nc(C(=O)N2CCCCCC2)c2c1CCC(NCC(C)(C)N1CCOCC1)C2` (stereo not given), for which the compound was called inactive.

Turning to `C=C(Cl)CSc1nnc(CCNC(=O)c2ccc(C)cc2)n1-c1ccc(F)cc1`, the compound was classed as inactive.

For the compound `CCc1nc2ccc(NC(=O)c3ccncc3)cc2c(=O)n1Cc1cccc(OC)c1`, the compound was called inactive.

Regarding `CCCc1nc2ccc(NC(=O)NCC)cc2c(=O)n1Cc1ccc(-c2ccccc2)cc1`, the compound was called inactive.

Regarding `COc1cc(OC)cc(C(=O)N(CCCC(C)Nc2cc(OC)cc3cccnc23)Cc2ccc(Cl)cc2)c1` (stereo not given), the outcome was inactive.

As to `COc1cc(C(=O)C=CNc2ccc(N(C)C)cc2)cc(OC)c1OC`, the result was inactive.

On to `CCC(Cc1cnc2nc(N)nc(N)c2n1)c1ccc(C(=O)N[C@@H](CCC(=O)O)C(=O)O)cc1` (stereo not given in full), for which the compound was classed as inactive.

As for `CCCCCCc1cc2cc(-c3nc4ccccc4[nH]3)c(=Nc3ccccc3C)oc2cc1O`, the result was inactive.

With `CC(C)(C)c1nn(-c2ccc(Cl)cc2)c2[nH]c(=O)c(CNCc3ccccc3)cc12`, the compound was called inactive.

Turning to `c1ccc2c(NCCNc3c4ccccc4nc4ccccc34)c3ccccc3nc2c1`, the outcome was inactive.

In the case of `COc1ccccc1N1CCN(Cc2cc(C(C)C)c(C)cc2O)CC1`, the call was inactive.

Consider `N#CN=C(N)c1sc(Nc2ccccc2)nc1N`, for which the compound was called inactive.

On to `CC1[C@H]2NC[C@H](C)C[C@]2(O)O[C@@H]2C[C@H]3[C@@H]4CC[C@H]5C[C@@H](N)CC[C@]5(C)C4CC[C@]3(C)[C@@H]12` (stereo not given in full), for which the outcome was inactive.

For `O=C(Nc1ccc(Cl)c(Cl)c1)Nc1ccc(Cl)c(Cl)c1`, the result was inactive.

Turning to `N=c1c2c(n(Cc3ccc(Cl)c(Cl)c3)c3c1CCC3)CCCC2`, the call was inactive.

On to `COc1ccc(C2CC(=O)C3=C(C2)NC(C)=C(C(=O)OC2CCCC2)C3c2ccccc2)cc1` (stereo not given), for which the result was inactive.

Turning to `COCCSc1nc2sc3c(c2c(=O)n1-c1ccc(OC)cc1)CCN(C)C3`, the compound was called inactive.

Take `Cc1ccc2nc3c(c(Nc4ccc(N(C)C)cc4)c2c1)CCC3`: the compound was called inactive.

Regarding `Cc1ccc(-c2nc3cc(NC(=O)c4ccc([N+](=O)[O-])o4)ccc3o2)cc1Br`, the compound was classed as inactive.

For the compound `Nc1cc(C(=O)Nc2cccc(C3=NCCN3)c2)ccc1C(=O)Nc1cccc(C2=NCCN2)c1`, the outcome was inactive.

On to `CCCCCC1CCCc2c1[nH]c1cc(Cl)ccc1c2=O` (stereo not given), for which the compound was called inactive.

Turning to `O=C(NCc1ccccc1)c1cnc(NCCCN2CCCC2)nc1NCCc1ccccc1`, the compound was classed as inactive.

In the case of `CC(C)c1ccc(C=CC(=O)NCc2ccco2)cc1`, the result was inactive.

Regarding `CCc1c(C)nc(SCC(=O)NNC(C)=O)[nH]c1=O`, the result was inactive.

In the case of `FC(F)(F)c1cccc(-c2nc3c(s2)CN(C2CCCC2)CC3)c1`, the call was inactive.

In the case of `Cc1c(/C=C2\SC(=Nc3ccccc3F)N(C3CCCCC3)C2=O)c2ccccc2n1CC(N)=O`, the result was inactive.

On to `Clc1ccc(-c2nc3ncc(Cl)cc3[nH]2)cc1`, for which the result was inactive.

As for `COc1cccc(-c2ccc(O)c(CN3CCC(C)CC3)c2)n1`, the compound was classed as inactive.

With `Clc1ccc(Nc2nc(NCc3ccco3)c3ccccc3n2)cc1`, the compound was classed as inactive.

Take `CCOC(=O)c1sc(NC(=O)CSc2nnc(CNC(=O)COc3ccc(Cl)cc3)n2C)c(C(=O)OCC)c1C`: the call was inactive.

With `COc1ccc(N=C(C)C2=C(O)c3ccccc3C2=O)c(OC)c1`, the result was inactive.

With `CN(C)c1ccc(/C=C/C=C/c2cc[n+](C)cc2)cc1`, the call was inactive.

As to `CCCCCCCCCCOC(=O)Cn1c(C)[n+](C)c2ccccc21`, the result was inactive.

Take `COCCn1nnnc1C(c1cc2cc3c(cc2[nH]c1=O)OCCO3)N1CCC(O)CC1` (stereo not given): the compound was called inactive.

`COc1cc2nc(NCc3ccccn3)n3nc(-c4ccccc4)nc3c2cc1OC`: the compound was classed as inactive.

`CCN1C(=S)NC2c3cc(C)ccc3OC13CCCC23` (stereo not given): the call was inactive.

Turning to `Cc1ccc(NC(=O)CCCCC(=O)Nc2ccc(C)c(Br)c2)cc1Br`, the compound was called inactive.

Consider `C#CC(C)(C)NC(=O)c1ccc(-c2ccc(CC)cc2)cc1`, for which the result was inactive.

`CCC(c1nc2ccccc2c(=O)n1-c1cccc(C)c1)N(CCc1ccccc1)C(=O)Nc1c(C(C)C)cccc1C(C)C` (stereo not given): the outcome was inactive.

Turning to `CCC(c1nc2ccccc2c(=O)n1-c1cccc(C)c1)N(Cc1ccccc1)C(=O)Nc1c(C(C)C)cccc1C(C)C` (stereo not given), the call was inactive.

With `CCCNC(=O)c1ccc(OC2CCN(CC(c3ccccc3)c3ccccc3)CC2)c(OC)c1`, the outcome was inactive.

For the compound `COCCNC(=O)c1ccc(OC2CCN(CC(c3ccccc3)c3ccccc3)CC2)c(OC)c1`, the result was inactive.

With `COc1ccc(SC2CCN(C3CCOCC3)CC2)cc1`, the call was inactive.

With `CCCCC(CC)C(=O)N(C)CCCNc1ccnc2cc(Cl)ccc12` (stereo not given), the outcome was inactive.

Turning to `O=C(NCC1CCCO1)c1cnc(NCCCn2ccnc2)nc1NCCc1ccccc1` (stereo not given), the outcome was inactive.

On to `Cc1cc(C)nc(N=C(N)Nc2ccccc2O)n1`, for which the call was inactive.
